Records with an inconclusive call do not appear. Calls of active or inactive are those of the source. Rule for the calls, unless noted: active = hit-call score of the fitted dose curve at least 0.9, where 1 is the maximum; inactive = score below 0.9.
Legend:
[1] = test system: TTR (gene 7276); experiment: CCTE_GLTED_hTTR_0.125uM: CCTE's human Transthyretin (hTTR) Inhibition Assay, with 0.125uM TTR, Great Lakes Toxicology and Ecology Division (GLTED) Lab (AID 2284431);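 note: hits lower the fluorescence signal relative to DMSO baseline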
Outline: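 Activity is defined as decreased ANSA fluorescence (ex 380, em 475) from human transthyretin, 0.125uM, following 2-hour chemical exposure in a cell-free setup, with DMSO as baseline.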

[2] = test system: SRY-box transcription factor 2 (SOX2) Protein Expression, Deisenroth Lab, SOX2 (gene 6657); experiment: CCTE_Deisenroth_DEVTOX-GLR_legacy_Sox2: (Legacy) CCTE's DevTox GLR-Endo Assay Evaluation of SRY-box transcription factor 2 (SOX2) Protein Expression, Deisenroth Lab (AID 2284346)
Outline: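 Two exposures, 24 h apart, during 48 h defined-media differentiation of seeded RUES2-GLR cells; nuclei-stained cells imaged. Sox2 positivity called at 5x BMAD above endoderm control median, DMSO median subtracted.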

[3] = test system: SRY-box transcription factor 2 (SOX2) Protein Expression, Deisenroth Lab, SOX2 (gene 6657); experiment: CCTE_Deisenroth_DEVTOX-GLR_Endo_SOX2: CCTE's DevTox GLR-Endo Assay Evaluation of SRY-box transcription factor 2 (SOX2) Protein Expression, Deisenroth Lab (AID 2284412; active = hit-call score of the fitted dose curve at least 0.9, where 1 is the maximum)
Outline: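 Endpoint is percent SOX2-positive cells (SOX2+ count/total cells) minus 0.2% DMSO control, from high-content imaging of fixed, nuclear-stained RUES2-GLR cells. Dosing twice at 24 h intervals over 48 h differentiation, 1 nM–200 uM in 10 points.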

[4] = test system: SRY-box transcription factor 17 (SOX17) Protein Expression, Deisenroth Lab, SOX17 (gene 64321); experiment: CCTE_Deisenroth_DEVTOX-GLR_Endo_SOX17: CCTE's DevTox GLR-Endo Assay Evaluation of SRY-box transcription factor 17 (SOX17) Protein Expression, Deisenroth Lab (AID 2284413)
Outline: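 Fluorescent microscopy of a SOX17 reporter in RUES2-GLR pluripotent cells scored endoderm differentiation after 48 h and two 24-h-spaced exposures. Values are percent change in SOX17+ population against 0.2% DMSO, n=4 experimental replicates.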

[5] = test system: Brachyury (BRA) Protein Expression, TBXT (gene 6862); experiment: CCTE_Deisenroth_DEVTOX-GLR_Endo_BRA: CCTE's DevTox GLR-Endo Assay Evaluation of Brachyury (BRA) Protein Expression, Deisenroth Lab (AID 2284417)
Outline: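 RUES2-GLR human pluripotent cells, seeded 24 h, then differentiated 48 h in defined media with two chemical exposures 24 h apart (10-point series, 1 nM - 200 uM). Fixed, nuclear-stained, imaged; endpoint is percent BRA+ cells minus 0.2% DMSO control.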

[6] = CCTE_Deisenroth_DEVTOX-GLR_Endo_CellCount: Viability Assessment in CCTE's DevTox GLR-Endo Assay, Deisenroth Lab (AID 2284420)
Experimental: CCTE_Deisenroth_DEVTOX-GLR_Endo assay is a cell-based, multiplex-readout assay that uses RUES2-GLR, a human pluripotent cell line, with measurements taken at 48 hours after chemical dosing in a 384-well microplateCCTE_Deisenroth_DEVTOX-GLR_Endo_CellCount is 1 of 4 assay components calculated from the CCTE_Deisenroth_DEVTOX-GLR_Endo assay and it measures cell count. Using fluorescent nuclear staining, loss-of-signal activity can be used to understand changes in cell viability with fluorescent microscopy. It is designed to make measurements of nuclei counts as a surrogate for cell number, as detected with optical fluorescence microscopy by Perkin Elmer Harmony nuclei detection algorithm. To generalize the intended target to other relatable targets, this assay component is annotated to the cell cycle intended target family, where the subfamily is cytotoxicity.Data from the assay component CCTE_Deisenroth_DEVTOX-GLR_Endo_CellCount was analyzed as 1 assay endpoint. The endpoint the percent change in cell count relative to the 0.2% DMSO control in the CCTE_Deisenroth_DEVTOX-GLR_Endo assay. Furthermore, this assay endpoint can be referred to as a primary readout, because this assay has produced multiple assay endpoints where this one serves as a measure of cytotoxicity.
(§1) All assay protocols are aligned to the DevTox GLR-Endo assay workflow. Cells are seeded into 384-well microplates for 24 hours prior to initiating differentiation in defined media for a total duration of 48 hours. A total of two chemical exposures are administered in 24-hour intervals during the 48-hour differentiation period. At the assay termination point, cells are fixed and stained with a fluorescent dye demarcating the nucleus. High-content imaging is used to acquire brightfield and fluorescent channel images across 5 fields per well. Cell identification and mean biomarker fluorescence intensities are calculated with image analysis software to determine the total cell counts for viability assessment and the biomarker expression frequency for each lineage-dependent assay. A typical experimental design tests a 10-point concentration series (1 nM - 200 uM) for 28 compounds in single technical replicate. Assay plate controls include non-differentiated pluripotent cells (baseline control), lineage-specific differentiated cells (differentiation control), and DMSO solvent exposed differentiated cells (solvent control). Experiments typically comprise a minimum of four experimental replicates (n=4).

[7] = test system: SRY-box transcription factor 17 (SOX17) Protein Expression, Deisenroth Lab, SOX17 (gene 64321); experiment: CCTE_Deisenroth_DEVTOX-GLR_Pluri_SOX17: CCTE's DevTox GLR-Pluri Assay Evaluation of SRY-box transcription factor 17 (SOX17) Protein Expression, Deisenroth Lab (AID 2284427; active = hit-call score of the fitted dose curve at least 0.9, where 1 is the maximum)
Outline: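 Using an inducible fluorescent SOX17 reporter in human pluripotent RUES2-GLR cells, compounds (1 nM - 200 uM) were given twice over 48 h differentiation. Percent SOX17+ cells minus DMSO control came from high-content image analysis.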

[8] = test system: SRY-box transcription factor 2 (SOX2) Protein Expression, Deisenroth Lab, SOX2 (gene 6657); experiment: CCTE_Deisenroth_DEVTOX-GLR_Pluri_SOX2: CCTE's DevTox GLR-Pluri Assay Evaluation of SRY-box transcription factor 2 (SOX2) Protein Expression, Deisenroth Lab (AID 2284428)
Outline: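 Percent SOX2+ RUES2-GLR cells, determined by fluorescence microscopy after 48 h and two 24-h-interval chemical exposures spanning 1 nM–200 uM, served as the endpoint. Values are expressed relative to 0.2% DMSO; total cell counts assessed viability.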

[9] = test system: Brachyury (BRA) Protein Expression, Deisenroth Lab, TBXT (gene 6862); experiment: CCTE_Deisenroth_DEVTOX-GLR_Pluri_BRA: CCTE's DevTox GLR-Pluri Assay Evaluation of Brachyury (BRA) Protein Expression, Deisenroth Lab (AID 2284429; active = hit-call score of the fitted dose curve at least 0.9, where 1 is the maximum)
Outline: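 Mesoderm readout after 48 h differentiation of human RUES2-GLR cells, dosed twice (24-h intervals) at 1 nM - 200 uM. BRA+ frequency from fluorescence imaging of fixed, nuclear-stained cells, DMSO-corrected.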

[10] = CCTE_Deisenroth_DEVTOX-GLR_Pluri_CellCount: Viability Assessment in CCTE's DevTox GLR-Pluri Assay Evaluation of Total Cell Counts, Deisenroth Lab (AID 2284430)
Experimental: CCTE_Deisenroth_DEVTOX-GLR_Pluri assay is a cell-based, multiplex-readout assay that uses RUES2-GLR, a human pluripotent cell line, with measurements taken at 48 hours after chemical dosing in a 384-well microplateCCTE_Deisenroth_DEVTOX-GLR_Pluri_CellCount is 1 of 4 assay components calculated from the CCTE_Deisenroth_DEVTOX-GLR_Pluri assay and it measures cell count. Using fluorescent nuclei staining, gain-of-signal activity can be used to understand changes in cell viability with fluorescent microscopy. It is designed to make measurements of nuclei counts as a surrogate for cell number, as detected with optical fluorescence microscopy by Perkin Elmer Harmony nuclei detection algorithm. To generalize the intended target to other relatable targets, this assay component is annotated to the cell cycle intended target family, where the subfamily is cytotoxicity.Data from the assay component CCTE_Deisenroth_DEVTOX-GLR_Pluri_CellCount was analyzed as 1 assay endpoint. The endpoint the percent change in the cell count relative to the 0.2% DMSO control in the CCTE_Deisenroth_DEVTOX-GLR_Pluri assay. Furthermore, this assay endpoint can be referred to as a primary readout, because this assay has produced multiple assay endpoints where this one serves as a measure of cytotoxicity.
as §1

Measured: AC50

C[C@]12C=CC(=O)C=C1CC[C@@H]1[C@@H]2C(=O)C[C@@]2(C)[C@H]1CC[C@]2(O)C(=O)CO
inactive: [1]

O=c1[nH]cc(F)c(=O)[nH]1
active: [2] 22 µM | [3] 34.3 µM | [4] 9.06 µM | [5] 20.3 µM | [6] 5.89 µM | [7] 7.95 µM | [8] 7.1 µM | [9] 7.54 µM | [10] 8.12 µM

CCCc1cc(=O)[nH]c(=S)[nH]1
inactive: [2] | [4] | [5] | [6] | [7] | [8] | [9] | [10]

CCCCC(CC)COC(=O)CC(C(=O)OCC(CC)CCCC)S(=O)(=O)O (stereo not drawn)
active: [1] 1.62 µM

CC(=O)Oc1ccccc1C(=O)O
inactive: [2] | [3] | [4] | [5] | [6] | [7] | [8] | [9] | [10]

Cc1ccc(C)c(O)c1C
active: [1] 21.9 µM

COc1cc(S(=O)(=O)O)c(C)cc1N=Nc1c(O)ccc2cc(S(=O)(=O)O)ccc12
active: [1] 30.8 µM

Oc1ccc2ccccc2c1N=Nc1ccccc1
active: [1] 1.37 µM

Cc1cccc(C)c1O
active: [1] 33.4 µM

Cc1cccc(Nc2cc(Cl)nc(SCC(=O)O)n2)c1C
active: [1] 3.12 µM

CC=Cc1ccc(O)c(OC)c1
active: [1] 13.6 µM

COc1cccc2c1C(=O)c1c(O)c3c(c(O)c1C2=O)C[C@@](O)(C(=O)CO)C[C@@H]3O[C@H]1C[C@H](N)[C@H](O)[C@H](C)O1
active: [2] 0.107 µM | [3] 2.25 µM | [4] 5.85 µM | [5] 0.0902 µM | [6] 0.00878 µM | [7] 0.27 µM | [8] 0.0073 µM | [9] 0.00927 µM | [10] 0.00758 µM
